{"source": "paper PMC7862700", "about": "“An all-to-all approach to the identification of sequence-specific readers for epigenetic DNA modifications on cytosine”", "test_in_all_cases": "DAPPL (digital affinity profiling via proximity ligation, sequencing); 10 mM Tris-HCl pH 7.5, 50 mM NaCl, 1 mM DTT, 4% glycerol, room temperature, 30 min; GST-TFs on glutathione beads, 16-mer random dsDNA library, 0.1% formaldehyde crosslink after washing; high values mean tight binding", "key": {"FEV": {"target": "T1, FEV (Homo sapiens, UniProt Q99581 1-238)", "T1 sequence": "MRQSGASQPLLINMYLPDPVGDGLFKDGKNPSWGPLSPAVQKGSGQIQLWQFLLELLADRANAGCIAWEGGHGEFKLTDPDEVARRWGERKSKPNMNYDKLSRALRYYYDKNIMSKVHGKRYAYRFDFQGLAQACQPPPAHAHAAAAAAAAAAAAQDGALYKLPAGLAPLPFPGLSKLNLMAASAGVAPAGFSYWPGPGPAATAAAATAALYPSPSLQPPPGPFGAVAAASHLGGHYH", "details": "protein: recombinant; tags: N-terminal GST; dsDNA, one strand shown", "how_it_was_run": "(§1)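 Binding signal is defined as a hexamer's read frequency for one factor over its frequency for the tag-only sample. To obtain reads, GST-fused human transcription factors were expressed in yeast, captured on glutathione beads, barcoded with DNA and pooled with that sample. Pools met 200 nmole of a 16-mer random double-stranded DNA library in Tris/NaCl/DTT/glycerol buffer for 30 min at room temperature before washing, 0.1% formaldehyde crosslinking, proximity ligation (BsaI/T4 ligase, 1 h, 37 °C), PCR and Illumina NextSeq500 sequencing.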"}, "ETV5": {"target": "ETV5 (Homo sapiens, UniProt P41161 1-510)", "sequence (P41161 whole entry)": "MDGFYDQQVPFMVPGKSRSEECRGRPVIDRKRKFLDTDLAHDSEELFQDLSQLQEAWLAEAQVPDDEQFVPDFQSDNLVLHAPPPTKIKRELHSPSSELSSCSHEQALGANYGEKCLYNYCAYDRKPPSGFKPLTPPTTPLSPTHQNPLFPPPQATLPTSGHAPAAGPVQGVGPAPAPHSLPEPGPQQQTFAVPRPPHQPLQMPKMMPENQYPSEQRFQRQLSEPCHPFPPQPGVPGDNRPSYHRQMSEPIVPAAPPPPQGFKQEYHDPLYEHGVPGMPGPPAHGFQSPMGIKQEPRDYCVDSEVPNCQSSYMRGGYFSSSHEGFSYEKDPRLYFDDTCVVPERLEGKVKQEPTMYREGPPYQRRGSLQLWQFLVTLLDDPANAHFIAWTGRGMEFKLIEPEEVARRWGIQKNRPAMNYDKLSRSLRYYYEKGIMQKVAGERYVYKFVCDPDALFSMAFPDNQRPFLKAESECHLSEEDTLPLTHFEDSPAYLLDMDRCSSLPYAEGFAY", "details": "protein: recombinant; tags: N-terminal GST; dsDNA, one strand shown", "how_it_was_run": "as §1"}, "HSF1": {"target": "HSF1 (Homo sapiens, UniProt Q00613 1-529)", "sequence (Q00613 whole entry)": "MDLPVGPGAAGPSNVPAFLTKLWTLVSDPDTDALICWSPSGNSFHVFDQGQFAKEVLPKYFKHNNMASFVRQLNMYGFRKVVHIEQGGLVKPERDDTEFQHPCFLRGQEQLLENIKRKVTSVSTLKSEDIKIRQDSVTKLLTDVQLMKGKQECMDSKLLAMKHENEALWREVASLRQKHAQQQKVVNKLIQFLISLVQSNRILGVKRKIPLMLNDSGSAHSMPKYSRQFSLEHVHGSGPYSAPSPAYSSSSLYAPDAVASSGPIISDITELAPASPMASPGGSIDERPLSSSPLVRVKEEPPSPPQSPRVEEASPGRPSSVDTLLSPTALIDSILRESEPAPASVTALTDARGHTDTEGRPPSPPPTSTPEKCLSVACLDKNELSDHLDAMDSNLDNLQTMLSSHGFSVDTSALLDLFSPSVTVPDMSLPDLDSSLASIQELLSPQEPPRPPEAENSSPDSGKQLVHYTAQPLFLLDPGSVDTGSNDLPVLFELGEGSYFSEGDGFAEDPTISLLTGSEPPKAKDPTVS", "details": "protein: recombinant; tags: N-terminal GST; chain copies: 3; dsDNA, one strand shown", "how_it_was_run": "as §1"}, "SPIC": {"target": "T2, SPIC (Homo sapiens, UniProt Q8N5J4 1-248)", "T2 sequence": "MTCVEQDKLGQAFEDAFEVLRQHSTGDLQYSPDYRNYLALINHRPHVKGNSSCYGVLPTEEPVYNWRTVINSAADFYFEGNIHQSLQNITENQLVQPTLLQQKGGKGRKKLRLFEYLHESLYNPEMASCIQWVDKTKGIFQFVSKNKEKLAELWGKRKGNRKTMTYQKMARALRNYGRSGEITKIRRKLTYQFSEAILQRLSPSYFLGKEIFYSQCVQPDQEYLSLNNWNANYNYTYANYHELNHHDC", "details": "protein: recombinant; tags: N-terminal GST; dsDNA, one strand shown", "how_it_was_run": "as §1"}, "ELF4": {"target": "ELF4 (Homo sapiens, UniProt Q99607 1-663)", "sequence (Q99607 whole entry)": "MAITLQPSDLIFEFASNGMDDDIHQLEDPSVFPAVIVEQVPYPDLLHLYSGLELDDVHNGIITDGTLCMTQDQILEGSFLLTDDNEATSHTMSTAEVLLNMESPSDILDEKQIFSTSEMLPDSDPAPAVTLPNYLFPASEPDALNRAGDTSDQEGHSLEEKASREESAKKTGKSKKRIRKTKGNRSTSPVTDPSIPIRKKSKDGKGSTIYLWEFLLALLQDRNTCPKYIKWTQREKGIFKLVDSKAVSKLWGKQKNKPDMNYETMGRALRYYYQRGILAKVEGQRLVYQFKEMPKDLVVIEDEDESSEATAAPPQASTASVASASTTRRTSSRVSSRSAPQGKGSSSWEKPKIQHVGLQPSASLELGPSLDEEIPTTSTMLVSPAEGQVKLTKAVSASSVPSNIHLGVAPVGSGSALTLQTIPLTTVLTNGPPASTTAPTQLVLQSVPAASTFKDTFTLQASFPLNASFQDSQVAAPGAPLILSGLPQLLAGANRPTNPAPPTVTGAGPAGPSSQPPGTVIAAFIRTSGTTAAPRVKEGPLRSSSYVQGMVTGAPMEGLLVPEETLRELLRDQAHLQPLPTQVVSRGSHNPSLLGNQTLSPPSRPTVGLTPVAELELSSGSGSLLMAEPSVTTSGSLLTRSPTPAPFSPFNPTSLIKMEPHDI", "details": "protein: recombinant; tags: N-terminal GST; dsDNA, one strand shown", "how_it_was_run": "as §1"}, "ELK4": {"target": "T3, ELK4 (Homo sapiens, UniProt P28324-2 1-405)", "T3 sequence": "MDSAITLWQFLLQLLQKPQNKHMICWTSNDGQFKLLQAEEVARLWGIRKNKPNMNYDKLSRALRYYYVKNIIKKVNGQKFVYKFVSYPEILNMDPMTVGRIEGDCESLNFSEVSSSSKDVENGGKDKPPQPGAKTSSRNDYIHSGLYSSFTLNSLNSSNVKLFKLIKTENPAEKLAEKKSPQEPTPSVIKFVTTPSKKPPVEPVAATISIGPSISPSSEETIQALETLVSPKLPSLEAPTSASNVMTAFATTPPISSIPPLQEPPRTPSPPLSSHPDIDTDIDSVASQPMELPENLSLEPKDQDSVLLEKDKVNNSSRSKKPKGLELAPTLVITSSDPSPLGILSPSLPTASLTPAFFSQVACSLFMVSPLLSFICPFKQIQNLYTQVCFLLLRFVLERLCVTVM", "details": "protein: recombinant; tags: N-terminal GST; dsDNA, one strand shown", "how_it_was_run": "as §1"}, "ETV2": {"target": "T4, ETV2 (Homo sapiens, UniProt O00321 1-342)", "T4 sequence": "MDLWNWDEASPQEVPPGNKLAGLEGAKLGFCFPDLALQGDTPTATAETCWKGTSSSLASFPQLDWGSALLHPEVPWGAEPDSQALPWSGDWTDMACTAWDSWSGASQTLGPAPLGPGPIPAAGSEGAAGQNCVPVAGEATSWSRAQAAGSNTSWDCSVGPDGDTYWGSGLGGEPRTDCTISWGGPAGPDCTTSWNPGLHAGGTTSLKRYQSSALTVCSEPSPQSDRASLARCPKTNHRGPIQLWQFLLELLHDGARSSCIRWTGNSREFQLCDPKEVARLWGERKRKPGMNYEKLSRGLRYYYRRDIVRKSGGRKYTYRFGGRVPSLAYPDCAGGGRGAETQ", "details": "protein: recombinant; tags: N-terminal GST; dsDNA, one strand shown", "how_it_was_run": "as §1"}, "ELF3": {"target": "T5, ELF3 (Homo sapiens, UniProt P78545 1-371)", "T5 sequence": "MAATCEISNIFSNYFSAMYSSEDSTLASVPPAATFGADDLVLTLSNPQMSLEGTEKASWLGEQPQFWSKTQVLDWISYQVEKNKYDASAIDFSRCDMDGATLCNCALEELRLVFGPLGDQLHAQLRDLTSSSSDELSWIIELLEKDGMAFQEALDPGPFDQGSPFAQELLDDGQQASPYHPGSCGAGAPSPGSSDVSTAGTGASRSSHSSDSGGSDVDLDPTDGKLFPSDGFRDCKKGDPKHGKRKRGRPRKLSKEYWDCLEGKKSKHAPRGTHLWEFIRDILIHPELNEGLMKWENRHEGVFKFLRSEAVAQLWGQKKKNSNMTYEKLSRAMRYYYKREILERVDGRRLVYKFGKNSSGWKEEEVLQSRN", "details": "protein: recombinant; tags: N-terminal GST; dsDNA, one strand shown", "how_it_was_run": "as §1"}, "CRX": {"target": "CRX (Homo sapiens, UniProt O43186 1-299)", "sequence (O43186 whole entry)": "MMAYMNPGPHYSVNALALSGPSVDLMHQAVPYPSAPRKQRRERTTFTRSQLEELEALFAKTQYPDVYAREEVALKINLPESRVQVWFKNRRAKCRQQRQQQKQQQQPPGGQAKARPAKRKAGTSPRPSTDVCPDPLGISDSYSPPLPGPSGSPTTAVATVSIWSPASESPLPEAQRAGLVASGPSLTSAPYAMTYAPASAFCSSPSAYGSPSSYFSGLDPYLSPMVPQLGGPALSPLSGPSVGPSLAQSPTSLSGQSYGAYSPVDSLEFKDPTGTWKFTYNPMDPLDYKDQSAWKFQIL", "details": "protein: recombinant; tags: N-terminal GST; dsDNA, one strand shown", "how_it_was_run": "as §1"}}, "data": [{"sequence": "CTTCTC", "values": [{"measurement": "binding signal", "setting": "FEV", "result": "1.35 fold enrichment (6-mer frequency, TF over GST control)"}, {"measurement": "binding signal", "setting": "ETV5", "result": "1.27 fold enrichment (6-mer frequency, TF over GST control)"}, {"measurement": "binding signal", "setting": "HSF1", "result": "2.19 fold enrichment (6-mer frequency, TF over GST control)"}, {"measurement": "binding signal", "setting": "SPIC", "result": "1.55 fold enrichment (6-mer frequency, TF over GST control)"}, {"measurement": "binding signal", "setting": "ELF4", "result": "1.39 fold enrichment (6-mer frequency, TF over GST control)"}, {"measurement": "binding signal", "setting": "ELK4", "result": "1.42 fold enrichment (6-mer frequency, TF over GST control)"}, {"measurement": "binding signal", "setting": "ETV2", "result": "1.39 fold enrichment (6-mer frequency, TF over GST control)"}, {"measurement": "binding signal", "setting": "ELF3", "result": "1.47 fold enrichment (6-mer frequency, TF over GST control)"}, {"measurement": "binding signal", "setting": "CRX", "result": "1.56 fold enrichment (6-mer frequency, TF over GST control)"}]}]}
